In PubChem BioAssay (NCI):
Compounds without any hit were thinned out: in the full panel of roughly 79,000, 15% have a hit. Calls of active or inactive are those of the source. Rule as the data show it: active = growth inhibition above about 70%; inactive = the rest.

Columns and labels:
[1] = NCI Yeast Anticancer Drug Screen. Data for the wt1 strain (AID 149);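 also: 0% = growth of vehicle-treated wt1 cultures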; settings: S. cerevisiae wt1 strain (SPY 50644) growth inhibition, stronger effect = higher value
Procedure, shortened: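 Vehicle-normalised growth inhibition; strain wt1; compound exposure.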

[2] = NCI Yeast Anticancer Drug Screen. Data for the rad50EPP+ strain (AID 151);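 also: 0% = growth of vehicle-treated control cultures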; settings: S. cerevisiae rad50 mutant strain, stronger effect = higher value
Procedure, shortened: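 Vehicle-normalised growth inhibition; rad50EPP+ yeast strain, altered in DNA damage repair, compound-treated.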

[3] = NCI Yeast Anticancer Drug Screen. Data for the rad50 strain (AID 155);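 also: 0% = growth of vehicle-only cultures of the same strain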; settings: S. cerevisiae rad50 strain growth inhibition, stronger effect = higher value
Procedure, shortened: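 A DNA repair-deficient yeast mutant serves as the test organism; compound-induced growth inhibition is calculated against vehicle-treated cells.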

[4] = NCI Yeast Anticancer Drug Screen. Data for the mec2-1 strain (AID 157); settings: S. cerevisiae mec2-1 strain, stronger effect = higher value
Procedure, shortened: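 Mutant yeast (mec2-1) grown with compound; growth inhibition relative to vehicle control reported.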

[5] = NCI Yeast Anticancer Drug Screen. Data for the rad14 strain (AID 159);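 also: 0% = growth of vehicle-treated control cultures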; settings: S. cerevisiae rad14 strain growth inhibition, stronger effect = higher value
Procedure, shortened: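 Vehicle-treated cultures served as the baseline for growth inhibition of a DNA repair-mutant yeast strain exposed to each compound.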

[6] = NCI Yeast Anticancer Drug Screen. Data for the sgs1 mgt1 strain (AID 161);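 also: 0% = growth of cultures given vehicle only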; settings: S. cerevisiae sgs1 mgt1 strain, stronger effect = higher value
Procedure, shortened: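 This yeast growth screen uses a strain with defined DNA-repair lesions; compound-treated growth is compared with vehicle-treated growth.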

[7] = NCI Yeast Anticancer Drug Screen. Data for the CLN2oe strain (AID 163);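 also: 0% = growth of vehicle-only control cultures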; settings: S. cerevisiae CLN2oe strain, stronger effect = higher value
Procedure, shortened: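 Compounds are applied to yeast harbouring a defined cell-cycle control change; reduced growth compared with vehicle-treated controls gives the value.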

[8] = NCI Yeast Anticancer Drug Screen. Data for the cln2 rad14 strain (AID 165);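 also: 0% = growth equal to vehicle treated cultures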; settings: S. cerevisiae cln2 rad14 strain, stronger effect = higher value
Procedure, shortened: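 Readout is yeast growth inhibition versus vehicle-treated controls, using a strain with cln2 and rad14 alterations exposed to compound.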

[9] = NCI Yeast Anticancer Drug Screen. Data for the bub3 strain (AID 167); settings: S. cerevisiae bub3 mutant strain, stronger effect = higher value
Procedure, shortened: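 Inhibition values come from growth of compound-treated mutant yeast normalised to vehicle-treated controls.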

[10] = NCI Yeast Anticancer Drug Screen. Data for the wt2 strain (AID 169);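 also: 0% = growth of vehicle-treated yeast cultures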; settings: S. cerevisiae wt2 strain growth inhibition, stronger effect = higher value
Procedure, shortened: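 Against vehicle-treated controls, the growth of yeast exposed to each compound was compared, and the inhibition was recorded.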

[11] = NCI Yeast Anticancer Drug Screen. Data for the mlh1 strain (AID 171);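 also: 0% = growth of vehicle-treated control cultures of the same strain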; settings: S. cerevisiae mlh1 strain growth inhibition, stronger effect = higher value
Procedure, shortened: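 Measured: yeast growth. Reference: vehicle-treated controls. Organism: strain with a defined alteration affecting DNA damage repair or cell cycle control, treated with compound.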

[12] = NCI Yeast Anticancer Drug Screen. Data for the sgs1 strain (AID 173);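 also: 0% = growth of vehicle-only control cultures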; settings: S. cerevisiae sgs1 mutant, stronger effect = higher value
Procedure, shortened: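 Each compound was added to cultures of the altered yeast strain. Growth was recorded, and inhibition was derived by comparison with vehicle controls.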

[13] = NCI Yeast Anticancer Drug Screen. Data for the mlh1 rad18 strain (AID 175); settings: S. cerevisiae mlh1 rad18 strain growth inhibition, stronger effect = higher value
Procedure, shortened: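 Genetically defined yeast (DNA repair-deficient) exposed to compounds; growth inhibition determined relative to vehicle.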

[14] = NCI Yeast Anticancer Drug Screen. Data for the rad18 strain (AID 177); settings: S. cerevisiae rad18 mutant growth inhibition, stronger effect = higher value
Procedure, shortened: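 Vehicle-treated cultures served as the baseline for scoring compound-induced growth inhibition in DNA-repair-mutant yeast.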

[15] = at 5.0 µM (retest, dose inferred, filed as 0.5)
[16] = at 50.0 µM (retest, dose inferred, filed as 5.0)

Measured: growth inhibition

Oc1ccc(Cc2nccc3cc(O)c(O)cc23)cc1O
active: [4]; [16] 73% | [4]; at 100.0 µM 77% | [9]; at 100.0 µM 79% | [10]; at 100.0 µM 70% | [12]; at 100.0 µM 73%
inactive: [1]; at 1.2 µM -9% | [1]; at 3.7 µM 2% | [1]; at 11.0 µM 3% | [1]; at 33.0 µM 19% | [1]; at 100.0 µM 66% | [2]; at 1.2 µM 16% | [2]; at 3.7 µM 31% | [2]; at 11.0 µM 22% | [2]; at 33.0 µM 24% | [2]; at 100.0 µM 33% | [3]; at 1.2 µM 3% | [3]; at 3.7 µM -6% | [3]; [15] 47% | [3]; at 11.0 µM 7% | [3]; at 33.0 µM 11% | [3]; [16] 66% | [3]; at 50.0 µM 48.9% | [3]; at 100.0 µM 28% | [4]; at 1.2 µM 21% | [4]; at 3.7 µM 28% | [4]; [15] 46% | [4]; at 11.0 µM 33% | [4]; at 33.0 µM 47% | [4]; at 50.0 µM -25.4% | [5]; at 1.2 µM 0% | [5]; at 3.7 µM 14% | [5]; at 11.0 µM 10% | [5]; at 33.0 µM 22% | [5]; at 100.0 µM 51% | [6]; [15] -1% | [6]; [16] 35% | [6]; at 50.0 µM 16.4% | [7]; at 1.2 µM 14% | [7]; at 3.7 µM 11% | [7]; at 11.0 µM 24% | [7]; at 33.0 µM 27% | [7]; at 100.0 µM 55% | [8]; [15] 43% | [8]; [16] 63% | [8]; at 50.0 µM -42.5% | [9]; at 1.2 µM 34% | [9]; at 3.7 µM 46% | [9]; [15] 20% | [9]; at 11.0 µM 57% | [9]; at 33.0 µM 68% | [9]; [16] 59% | [9]; at 50.0 µM 28.6% | [10]; at 1.2 µM -9% | [10]; at 3.7 µM 16% | [10]; at 11.0 µM 31% | [10]; at 33.0 µM 41% | [11]; at 1.2 µM -2% | [11]; at 3.7 µM 11% | [11]; at 11.0 µM 18% | [11]; at 33.0 µM 32% | [11]; at 100.0 µM 65% | [12]; at 1.2 µM 40% | [12]; at 3.7 µM 37% | [12]; at 11.0 µM 42% | [12]; at 33.0 µM 52% | [13]; [15] 33% | [13]; [16] 66% | [13]; at 50.0 µM 53.1% | [14]; at 1.2 µM -10% | [14]; at 3.7 µM 4% | [14]; at 11.0 µM 14% | [14]; at 33.0 µM 5% | [14]; at 100.0 µM 14%
